Test results: the supplement of paper PMC3334620
In all, about 33,000 sequences were measured (“E-score (-0.5 to 0.5)”: median about -0.0014, highest 2% from about 0.25 on). The sample holds the highest values, similar sequences and a random draw of the others, so the mix is not that of the screen.

target: T1, Cad1 (UniProt P24813); test: PBM E-score (8-mer binding enrichment) (E-score (-0.5 to 0.5)); higher = stronger / more preferred TF binding; conditions: protein concentration: 100 nM; construct: GST-full length
T1 sequence: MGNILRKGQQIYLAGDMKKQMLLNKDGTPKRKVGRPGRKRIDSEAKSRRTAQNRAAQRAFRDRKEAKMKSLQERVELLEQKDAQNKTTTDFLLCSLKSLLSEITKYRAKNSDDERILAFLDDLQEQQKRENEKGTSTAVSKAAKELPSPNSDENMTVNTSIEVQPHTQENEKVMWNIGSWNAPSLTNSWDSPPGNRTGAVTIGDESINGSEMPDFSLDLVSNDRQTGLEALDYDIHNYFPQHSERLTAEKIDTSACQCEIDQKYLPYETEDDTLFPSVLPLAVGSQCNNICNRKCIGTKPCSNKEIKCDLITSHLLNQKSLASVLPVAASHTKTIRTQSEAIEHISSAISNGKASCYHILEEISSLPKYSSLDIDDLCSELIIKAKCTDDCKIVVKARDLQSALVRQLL
In short: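 Yeast transcription factors carrying a GST tag, as full-length proteins or DNA-binding domains, were produced by PURExpress in vitro transcription/translation. About 100-200 nM protein was applied to universal all-10-mer Agilent arrays, double-stranded by primer extension on fresh or once-stripped slides. Bound protein was detected with fluorescent anti-GST, and scans were normalised with masliner. The Universal PBM Analysis Suite gave each ungapped eight-base word, pooled with its reverse complement, an E-score, a modified Wilcoxon-Mann-Whitney statistic.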

Sequence	PBM E-score
CTACCTGA	-0.0406
ATGAACGA	0.111
CATTGGAA	0.0544
ACGCGCTA	0.109
AGGTCTCG	-0.2
CATTTATA	0.021
AATCCGAT	0.25
CGGACGAC	-0.0294
CATGCATG	0.252
CCAGGCGC	-0.0648
GCATCTAA	0.194
TATTAATA	0.339
GGCTGATA	-0.0873
GTCGATTA	0.115
GTTAGTAA	0.422
ATAAGCTA	-0.0126
CGAATAGC	0.0486
ACCCGGAC	-0.179
CAAGTCCA	-0.0962
GGAACCGA	0.0676
CTTAAGGA	0.0352
CCGAAGCG	-0.22
CCCGGACA	0.039
GAACATAC	0.0334
AAAAAAAC	0.121

Sequence	PBM E-score
ATACCTAA	0.227
CTATAGCA	-0.0148
CCAAAATA	0.147
CGCTATTA	0.253
TATGCGCA	0.0953
CACTGCGC	-0.0286
AACGCGCA	0.189
GTAGATCA	0.0116
CAATACCG	-0.0276
CTTTGAAA	0.116
ACTGTTTG	-0.0907
GTGCTCTA	-0.119
CATTACAC	0.0518
ATTTCCGG	0.264
AAATAATC	0.198
GACTAAGC	0.228
GCATCATA	0.296
CTTAACAC	0.127
CGAAATCA	0.306
AACGGAAG	0.114
CGAGCGTA	0.0172
ACACAACT	0.0775
GCGCACCA	0.134
CTAACACC	-0.0338
AATCGATA	0.288

Sequence	PBM E-score
CATTTCAA	0.174
CATATAAG	0.00934
GATATTAA	0.187
ACTCGAGG	0.107
ATGTAACA	0.168
CCTAGTCA	-0.0765
CAGCGCTG	0.263
ATGTAAGA	0.227
ATTTGTTC	0.265
CGGGGAAA	0.0522
AAAGAACA	0.0562
ATAAACAC	0.15
TCAGCACA	0.172
CAGGATCA	-0.0245
ATCGTTCA	0.0567
CTTAAGCC	0.00617
AATTTTCC	0.26
CTGTTCGA	-0.08
ACGAATAT	0.268
ATGCATTC	0.196
CTTTAATC	-0.00133
AATATGTC	0.17
AAATCCTC	-0.0802
GACTAATA	0.372
CCCTATAG	-0.143

Sequence	PBM E-score
CACCGTGC	0.161
ATTCGGGG	0.0825
TAGGTCGA	0.131
CACATGTA	0.109
AAGCGCGG	-0.0419
ATAATTAT	0.377
ACACAGCA	0.076
CGAACAAG	0.128
ATCTGGTG	0.0268
CCGTAATA	0.113
TAACGAAA	0.26
CTTGGCTA	0.134
GCTGACTA	0.335
GTTCATGA	0.262
CTGTCGGC	-0.107
ACCGATTA	0.123
TTGACAAA	0.294
AATTTCTG	0.0718
AAGGCTGA	-0.00348
GAGTTGAC	-0.0116
GGCCTCAC	0.0157
AAACTAAT	0.36
GTGGACTA	0.144
ATACATAA	0.12
GACGTTAA	0.245

Sequence	PBM E-score
CAATTATG	0.105
AGCGCTGG	0.191
GGTATCCA	0.135
GAATTAAA	-0.0332
ATCGGATA	0.276
CAACATAA	0.255
ATTATATC	0.0433
CAATCAAC	0.228
ATTATAAT	0.227
ATCTCGCA	0.0847
ATAATTTC	0.154
ATGAATAG	0.0469
GCCTCAGC	-0.0857
CAGAGGGC	-0.213
ATATTATG	0.268
AATATTTA	0.213
ACATAATA	0.178
CTATTTGC	-0.0458
AGCACTAA	0.094
AGTATATC	0.0175
CAAGAACA	0.0216
CTTTGTAC	0.0743
ATGAGCCA	0.107
CTTGCTAC	-0.0445
AATAATAA	0.305

Sequence	PBM E-score
ATCGTTAC	0.0243
TATAGGAA	0.127
ACAAATGT	0.0516
ATTTATAC	0.226
ATTGTCCA	0.132
ATATTAAA	0.385
AAATATGT	0.277
ATGATATC	0.0971
ATCTTTCC	0.0734
ATATTAAT	0.368
ACCGTGTA	0.00454
AACGGAAT	0.269
GACATATA	0.0919
ATGGCCAG	0.273
ACTTAGTG	-0.142
CCGCCGTC	0.117
CCCGCGGG	0.0407
AATTTTAA	0.249
CCGTCTAG	-0.128
AGCTCGCG	0.262
CTTCTCGA	0.0254
AACTGATA	0.0697
AATACTAA	0.253
AATAATAC	0.205
CGCACTTC	-0.184

Sequence	PBM E-score
CGCTTCTC	-0.0668
AATATCCC	-0.00553
AATTGTAC	0.252
ATTAATCG	0.234
CCATATGA	-0.0943
ATCAATTG	0.186
CAACTTAA	0.0842
ACCAATAC	-0.106
AACTTGAG	-0.154
TTAATAAA	0.389
TAAATATA	0.277
ATCGCGAA	0.243
GGACGTCA	-0.159
ATCATAAC	0.273
AATCGCGA	0.196
AGAATGAT	0.0516
ATAGATAA	0.125
CTTTCACA	0.209
AATTAGGA	0.0377
CCGGAAAC	0.125
CCGGTAGC	-0.164
ATCAGTTA	0.212
TAATATTA	0.424
AATTAGTA	0.316
ATTGAGTC	0.0114

Sequence	PBM E-score
CGGGACTA	-0.22
CTGACAAG	0.101
AATTAATA	0.432
CATCCTGC	0.0554
ACTCCCGA	0.0151
GGTGAAAC	-0.0742
ACTCCGTA	-0.228
CTTGAATA	0.118
ATAATCTA	0.185
GGCGCAGA	0.00055
ACCATCCG	-0.081
CGCGCGTA	0.152
GTAATCAA	0.253
TGTAGAAA	-0.18
CGCCAACA	0.157
ATAAAACA	0.0107
AACTTGAC	0.0523
AAACATAT	0.25
GAATTCCA	0.117
TCGGAACA	0.268
ATTAGATA	0.211
AAATAGTT	0.129
AACCAAAC	-0.102
ATTTTATA	0.221
ACAGCTAT	-0.0503

Sequence	PBM E-score
GTGTGACA	0.0138
GGTAGTAA	-0.0434
CGCACTAC	0.0013
ACGTAAGC	0.287
AAGGGGCT	0.0431
GGGATGCA	-0.167
AAAGATTA	0.152
TAACTTAA	0.259
ATGGGACC	-0.00547
AGCCTACC	-0.282
CGCAGCAC	0.0114
AGTTCATA	0.101
AGAATCGA	0.0389
ATTAACTA	-0.00319
GCATCCCA	-0.303
AATCGCGC	0.327
CTCGGGGA	-0.0482
ACAGTCCC	-0.188
CTTAGTCA	0.38
CGAGCGAG	0.258
GCTGATTA	0.378
AGGGGTCA	-0.304
ACATTTAG	-0.126
CACCGATG	-0.179
AGTGTCTG	0.15
